Values joined by “and” are separate entries in the source; they are usually repeats but may differ in a detail not shown here. Identical values can stand only once. Results filed as inconclusive are left out. Some compounds were tested as several samples or in several runs, with calls that do not always agree. Active and inactive are the calls of the source. Unless noted, calls follow the shape of the dose curve; as a rule, active = well fitted curve in the direction sought with a large enough effect in the repeat runs; inconclusive = weak or mixed curves; inactive = no such curve, though single readings can be large; an effect the other way counts as inactive or inconclusive.
Assays:
[1] = qHTS assay to identify small molecule agonists of H2AX (AID 1224845; active = well fitted activation curve with a large enough effect in the signal ratio in the repeat runs, not every such curve was filed as active; the % refers to the signal ratio)
In short: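 Wild-type CHO-K1 cells plated overnight, then exposed 3 hr at 37C to compounds at 15 concentrations (0.76% DMSO). Lysed, then HTRF anti-pH2AX(S139)-cryptate/anti-H2AX-d2 detection after 24 hr at room temperature; emissions 665 and 620 nm.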

[2] = qHTS assay to identify small molecule agonists of the hypoxia (HIF-1) signaling pathway (AID 1224846; active = well fitted activation curve with a large enough effect in the signal ratio in the repeat runs, not every such curve was filed as active; the % refers to the signal ratio)
In short: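 ME-180 HRE-bla reporter cells; compounds in DMSO, 17 h at 37C; read-out beta-lactamase via CCF4-AM FRET.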

[3] = qHTS assay to identify small molecule agonists of H2AX - cell viability counter screen (AID 1224847; calls by dose curve; also: nearly all actives have a fitted effect of over 30% in size; also: potency is read from the fitted curve at half-maximal effect; as to activity change, negative = cytotoxicity: top concentration of the series differs between compounds)
In short: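 CHO-K1 wt, 1000 cells/well, o/n 37C; cpds 15 conc, 3 h 37C, 0.76% DMSO; CellTiter-Glo, 30 min RT, luminescence.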

[4] = qHTS assay to identify small molecule antagonists of the estrogen related receptor (ERR) signaling pathway from Tox21 library (AID 1224848); also: nearly all actives have a fitted effect of over 50% in size; also: potency is read from the fitted curve at half-maximal effect
In short: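 Tox21 10K compounds in DMSO tested for ERR pathway antagonism in NTP's ERR cell line; 18 h, 37 C exposure; ONE-Glo luminescence.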

[5] = qHTS assay to identify small molecule agonists of the estrogen related receptor (ERR) signaling pathway from Tox21 library (AID 1224849; calls by dose curve; also: nearly all actives have a fitted effect of over 15% in size); conditions: ERR reporter cell line, ONE-Glo luciferase, 18 h
In short: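 Luciferase activity in ERR pathway reporter cells served as the agonist readout; exposure lasted 18 h at 37 C, with ONE-Glo detection after 30 min at room temperature.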

[6] = qHTS RealTime-Glo MT Cell Viability Assay in HepG2 cells - 24 hour (AID 1224867); also: nearly all actives have a fitted effect of over 50% in size; also: potency is read from the fitted curve at half-maximal effect
In short: (§1)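 Cells + NanoLuc/prosubstrate dispensed (600 cells/well) → 5 h at 37 C/5% CO2 → compounds in DMSO transferred → 40 h incubation at 37 C, luminescence read at 0, 8, 16, 24, 32, 40 h.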

[7] = qHTS RealTime-Glo MT Cell Viability Assay in HEK293 cells - 32 hour (AID 1224868); also: nearly all actives have a fitted effect of over 50% in size; also: potency is read from the fitted curve at half-maximal effect; as to activity change, negative = cytotoxic: top concentration of the series differs between compounds
In short: (§2)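 Tox21 10K qHTS, HEK293, 600 cells/well, RealTime-Glo reagent co-dispensed with cells; 5 h preincubation, compound by pintool, 37 C, luminescence at 0–40 h.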

[8] = A CellTox Green Cytotoxicity Assay to monitor cytotoxicity in HEK293 cells - 0 hour (AID 1224869); also: nearly all actives have a fitted effect of over 50% in size
In short: (§3)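 Real-time, in one plate: 600 HEK293 cells/well with dead-cell DNA dye, pinned compound after 5 h, 37 C incubation over 40 h; viable cells give no appreciable fluorescence.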

[9] = qHTS RealTime-Glo MT Cell Viability Assay in HepG2 cells - 40 hour (AID 1224870); also: nearly all actives have a fitted effect of over 50% in size; also: potency is read from the fitted curve at half-maximal effect
In short: (§4)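 HepG2 cells mixed with RealTime-Glo MT reagents (NanoLuc plus cell-permeant prosubstrate) were seeded at 600 cells/well, incubated 5 h at 37 C/5% CO2, then pinned with compounds in DMSO; nonlytic luminescence tracked viability during 40 h treatment.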

[10] = A CellTox Green Cytotoxicity Assay to monitor cytotoxicity in HEK293 cells - 40 hour (AID 1224871); also: nearly all actives have a fitted effect of over 45% in size; also: potency is read from the fitted curve at half-maximal effect
In short: as §3

[11] = qHTS RealTime-Glo MT Cell Viability Assay in HEK293 cells - 16 hour (AID 1224872); also: nearly all actives have a fitted effect of over 50% in size; also: potency is read from the fitted curve at half-maximal effect; as to activity change, negative = cytotoxicity: top concentration of the series differs between compounds
In short: as §2

[12] = qHTS RealTime-Glo MT Cell Viability Assay in HepG2 cells - 8 hour (AID 1224873); also: nearly all actives have a fitted effect of over 55% in size
In short: as §4

[13] = qHTS RealTime-Glo MT Cell Viability Assay in HEK293 cells - 40 hour (AID 1224874); conditions: RealTime-Glo luminescence; max response: stronger effect = lower value; also: nearly all actives have a fitted effect of over 50% in size; also: potency is read from the fitted curve at half-maximal effect
In short: (§5)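 Kinetic, non-lysing viability readout. Seed HEK293 (600/well) with reagent, incubate 5 h at 37 C/5% CO2, pin 23 nL compound in DMSO, incubate at 37 C, read luminescence at 0, 8, 16, 24, 32, 40 h.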

[14] = A CellTox Green Cytotoxicity Assay to monitor cytotoxicity in HEK293 cells - 24 hour (AID 1224875); also: nearly all actives have a fitted effect of over 45% in size
In short: as §3

[15] = A CellTox Green Cytotoxicity Assay to monitor cytotoxicity in HepG2 cells - 16 hour (AID 1224876); also: nearly all actives have a fitted effect of over 45% in size
In short: (§6)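 Cytotoxicity was tracked as dead-cell DNA fluorescence in HepG2 cells treated with test compounds at 37 C; each time-point value comes from one kinetic series spanning 0, 8, 16, 24, 32 and 40 h.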

[16] = qHTS RealTime-Glo MT Cell Viability Assay in HepG2 cells - 32 hour (AID 1224877); also: nearly all actives have a fitted effect of over 55% in size; also: potency is read from the fitted curve at half-maximal effect
In short: as §1

[17] = A CellTox Green Cytotoxicity Assay to monitor cytotoxicity in HepG2 cells - 24 hour (AID 1224878); also: nearly all actives have a fitted effect of over 45% in size
In short: as §6

[18] = A CellTox Green Cytotoxicity Assay to monitor cytotoxicity in HepG2 cells - 40 hour (AID 1224879); also: nearly all actives have a fitted effect of over 40% in size; also: potency is read from the fitted curve at half-maximal effect
In short: as §6

[19] = qHTS RealTime-Glo MT Cell Viability Assay in HEK293 cells - 0 hour (AID 1224880)
In short: as §5

[20] = A CellTox Green Cytotoxicity Assay to monitor cytotoxicity in HEK293 cells - 32 hour (AID 1224881); also: nearly all actives have a fitted effect of over 40% in size; also: potency is read from the fitted curve at half-maximal effect
In short: as §3
% is scaled to controls: 0 for no effect and ±100 for the full control effect.

N#CC1(N=NC2(C#N)CCCCC2)CCCCC1
inactive: Potency [1] | outcome [2] | Potency [3] | Potency [4] | activity change, positive = activation ([5]; at 92.4 µM (top of the series)) -5.87% | Potency [6] | Potency [7] | Potency [8] | Potency [9] | Potency [10] | Potency [11] | Potency [12] | max response [13] -7.83% | Potency [14] | Potency [15] | Potency [16] | Potency [17] | Potency [18] | outcome [19] | Potency [20]

O=C=NC1CCCCC1
inactive: Potency [1] | outcome [2] | Potency [3] | Potency [4] | Potency [7] | Potency [8] | Potency [9] | Potency [10] | Potency [11] | max response [13] 8% | Potency [14] | Potency [15] | Potency [16] | Potency [17] | Potency [18] | outcome [19] | Potency [20]

C=CCOCC1CO1 (stereo not drawn)
inactive: Potency [1] | outcome [2] | Potency [3] | Potency [4] | activity change, positive = activation ([5]; at 92.4 µM (top of the series)) -3.54% | Potency [6] | Potency [8] | Potency [9] | Potency [10] | Potency [11] | Potency [12] | max response [13] -8.98% | Potency [14] | Potency [15] | Potency [16] | Potency [17] | Potency [18] | outcome [19] | Potency [20]

Nc1c(Br)cc(Br)c2c1C(=O)c1ccccc1C2=O
inactive: activation (H2AX phosphorylation) [1] 2.27% [at 31.6 µM] | activation [2] 0.237% [at 15.8 µM] | activity change, negative = cytotoxicity [3] -4.33% [at 31.6 µM] | activity, negative = inhibition [4] 31.1% [at 19 µM] | cytotoxicity [8] -2.18% [at 15.8 µM] | activity change, negative = cytotoxic [9] 16.3% [at 15.8 µM] | cytotoxicity increase [10] -1.3% [at 15.8 µM] | activity change [14] -4.1% [at 15.8 µM, stronger effect = higher value] | cytotoxicity increase [15] -4.68% [at 15.8 µM] | activity change, negative = cytotoxic [16] 5.09% [at 15.8 µM] | cytotoxicity [17] -5.93% [at 15.8 µM] | cytotoxicity increase [18] -11% [at 15.8 µM] | activity change, negative = cytotoxicity [19] -4.62% [at 15.8 µM] | cytotoxicity increase [20] -1.22% [at 15.8 µM]

C=CCc1ccccc1O
inactive: Potency [1] | outcome [2] | Potency [3] | Potency [4] | activity change, positive = activation ([5]; at 92.4 µM (top of the series)) 0.524% | Potency [6] | Potency [8] | Potency [9] | Potency [10] | Potency [12] | Potency [14] | Potency [15] | Potency [16] | Potency [17] | Potency [18] | outcome [19] | Potency [20]

c1ccc2c(c1)sc1ccccc12
inactive: Potency [1] | outcome [2] | Potency [3] | Potency [4] | activity change, positive = activation ([5]; at 42.5 µM (top of the series)) 0.495% | activity change, positive = activation ([5]; at 92.4 µM (top of the series)) -4.7% | Potency [6] | Potency [8] | Potency [9] | Potency [11] | Potency [12] | Potency [14] | Potency [15] | Potency [16] | Potency [17] | Potency [18] | outcome [19] | Potency [20]

O=C(O)COc1cc(Cl)c(Cl)cc1Cl
inactive: Potency [1] | outcome [2] | Potency [3] | Potency [4] | activity change, positive = activation ([5]; at 92.4 µM (top of the series)) -7.72% and -14.1% | Potency [6] | Potency [8] | Potency [9] | Potency [10] | Potency [11] | max response [13] 6.38% | Potency [14] | Potency [15] | Potency [16] | Potency [17] | Potency [18] | outcome [19]
active: Potency [13] 15.5 µM
inactive and 15.5 µM (active): Potency [7]

CCCCOC(=O)CCC(=O)OCCCC
inactive: Potency [1] | outcome [2] | Potency [3] | Potency [4] | activity change, positive = activation ([5]; at 92.4 µM (top of the series)) 0.0296% | Potency [6] | Potency [7] | Potency [8] | Potency [9] | Potency [10] | Potency [11] | Potency [12] | max response [13] 3.34% | Potency [14] | Potency [15] | Potency [16] | outcome [19] | Potency [20]

C=CCOC(=O)C(C)(C)OC(=O)c1cc(-n2c(=O)cc(C(F)(F)F)n(C)c2=O)ccc1Cl
active: Potency [4] 26.8 µM | Potency [13] 21.5 µM
inactive: Potency [1] | outcome [2] | Potency [3] | activity change, positive = activation ([5]; at 92.4 µM (top of the series)) -42.4% | Potency [6] | Potency [8] | Potency [9] | Potency [10] | Potency [12] | Potency [14] | Potency [15] | Potency [16] | Potency [17] | Potency [18] | Potency [20]

CCCCNC(=O)OCC#CI
inactive: Potency [1] | outcome [2] | activity change, positive = activation ([5]; at 92.4 µM (top of the series)) -71.4% and -29.5% | Potency [8] | Potency [15]
active: Potency [3] 50.2 µM and 101 µM | Potency [4] 68.2 µM | Potency [6] 7.72 µM and 3.89 µM | Potency [7] 24.4 µM and 24.5 µM | Potency [9] 4.87 µM and 2.19 µM | Potency [10] 54.7 µM and 54.9 µM | Potency [11] 19.4 µM and 21.9 µM | Potency [16] 6.14 µM and 2.75 µM | Potency [18] 49 µM | Potency [20] 54.9 µM

Nc1ccccc1C(=O)OCC(O)CO (stereo not drawn)
inactive: Potency [1] | outcome [2] | Potency [3] | Potency [6] | Potency [7] | Potency [8] | Potency [9] | Potency [10] | Potency [11] | Potency [12] | max response [13] 9.15% | Potency [14] | Potency [15] | Potency [16] | Potency [18] | outcome [19] | Potency [20]

CCCC[N+](CCCC)(CCCC)CCCC
inactive: Potency [1] | outcome [2] | Potency [3] | Potency [4] | activity change, positive = activation ([5]; at 92.4 µM (top of the series)) -11.1% | Potency [6] | Potency [8] | Potency [9] | Potency [10] | Potency [12] | Potency [14] | Potency [15] | Potency [16] | Potency [18] | outcome [19] | Potency [20]

Oc1cccc(Cl)c1
inactive: Potency [1] | outcome [2] | Potency [3] | Potency [4] | activity change, positive = activation ([5]; at 92.4 µM (top of the series)) 1.9% | Potency [6] | Potency [7] | Potency [8] | Potency [9] | Potency [10] | Potency [11] | Potency [12] | max response [13] 0.464% | Potency [14] | Potency [15] | Potency [16] | Potency [17] | Potency [18] | outcome [19] | Potency [20]

CCOP(=O)(O)C(N)=O
inactive: Potency [1] | outcome [2] | Potency [3] | Potency [6] | Potency [7] | Potency [8] | Potency [9] | Potency [10] | Potency [11] | Potency [12] | max response [13] 20.4% | Potency [14] | Potency [15] | Potency [16] | Potency [17] | Potency [18] | outcome [19]

CCC[N+](CCC)(CCC)CCC
inactive: Potency [1] | outcome [2] | Potency [3] | Potency [4] | activity change, positive = activation ([5]; at 92.4 µM (top of the series)) -9.29% | Potency [6] | Potency [7] | Potency [8] | Potency [9] | Potency [10] | Potency [11] | Potency [12] | max response [13] 6.01% | Potency [14] | Potency [15] | Potency [16] | Potency [18] | outcome [19] | Potency [20]

Source: PubChem BioAssay (Tox21)
